From PubChem BioAssay AID493001 (Johns Hopkins Ion Channel Center, 2010)
Among all 1,900 compounds or so, about 430 (23%) were called active.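 Rule for the calls: active = duplicate-averaged calcium rise in uninduced cells above buffer wells' mean plus 5 SD; inactive = the rest.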 This excerpt belongs to a sample that is enriched for actives.

assay: compound-evoked calcium rise in non-induced M3R cells, confirmation, artefact control for RGS4 inhibitor project, cell-based, HEK293 M3R, no carbachol, second counter-screen (AID 493001); settings: Fluo-4 calcium, at 10 µM; active compounds read high

Row | SMILES | calcium response (agonist-mode artifact)
1 | CCN1C(=O)C(=Cc2c(C)n(CC(=O)NCC3CCCO3)c3ccccc23)C(=O)N(CC)C1=S (centres undefined) | 13.5% (active)
2 | Cc1ccc2c(c1)=C/C(=C\c1c(O)[nH]c(=O)[nH]c1=O)C(=O)N=2 | inactive
3 | O=C1NC(=O)N(Cc2ccco2)C(=O)/C1=C\c1ccc(-c2ccc(F)cc2)o1 | 152% (active)
4 | O=C(N/N=C/c1c(O)n(Cc2ccccc2)c(=O)[nH]c1=O)c1ccccc1 | inactive
